These results are taken from PubChem BioAssay AID1259311 (ICCB-Longwood Screening Facility, Harvard Medical School, 2017).

Several values for one entry are separate records, joined by “and”; a condition that tells them apart may be missing. Equal values may be shown once. The whole screen tested about 330,000 compounds, of which about 1,100 (0.33%) were called active. The sample holds actives, similar compounds and a random draw of the others, so the mix is not that of the screen. A number with no mark means an inactive call. Rule as the data show it: active = inhibition above about 85%; inactive = the rest.

This test is described as follows: growth inhibition of S. aureus RN4220, primary screen, OD600 (AID 1259311).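 Also: plate controls were untreated cells for no effect and reference antibiotic for full effect.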 Conditions: OD600, 16 h, hits give high values.
Turning to `NC(COc1cc(Cl)cc(Cl)c1)=NO`, the inhibition is 1.6%.

`CC(=NNC(=O)CNC(=O)C1COc2ccccc2O1)c1ccc([N+](=O)[O-])cc1` (centres undefined): the inhibition is 2.91%.

With `CC(C)c1nnc(NC(=O)COC(=O)/C=C/c2ccc([N+](=O)[O-])cc2)s1`, the inhibition was -2.74%.

As for `CCOC(=O)C=c1sc(=Cc2c(OCC)ccc3ccccc23)c(=O)n1CC(=O)NCC1CCCO1` (centres undefined), the inhibition was -2.12%.

Turning to `CC(C)(C)OC(=O)NC(Cc1ccccc1)C(=O)NC(CO)C(O)C1CC1C(=O)NC1CC1` (centres undefined), the inhibition was 2.57%.

In the case of `O=C(NN=Cc1ccsc1)c1cc(-c2cccs2)nc2ccccc12`, the inhibition is 2.77%.

Regarding `COc1ccc(C(=O)Nc2cccc(/C=C(/CCC(=O)O)c3nc4ccccc4s3)c2)cc1`, the inhibition was 19.7%.

For `COc1cccc(C=NNc2ncnc3c2ncn3Cc2ccccc2)c1O`, the inhibition was 9.44%.

Turning to `Cc1cc(C)cc(C(=O)NC2C(=O)N3C(C(=O)O)=C(CSc4nnc(C)s4)CSC23)c1` (centres undefined), the inhibition was 99.5% (active).

For `Cc1ccsc1C(=O)OCC(=O)c1cc(C)n(CC2CCCO2)c1C` (centres undefined), the inhibition was 2.84%.

`OCc1ccc(OCCCOc2cccc3cccnc23)cc1`: the inhibition is 4.11%.

In the case of `O=C(CSc1nc2ccccc2c(=O)n1-c1ccccc1F)N1CCOCC1`, the inhibition was -0.567%.

On to `CC1COc2ccccc2N1C(=O)c1ccc(F)cc1` (centres undefined), for which the inhibition is 1.99%.

With `CCCc1ccc(OCC(=O)NNC(=S)NC(=O)c2ccco2)cc1`, the inhibition was 102% (active).

On to `O=C(NC1CC1)C1=CC(C2CC2)CC(OCCCCO)O1` (centres undefined), for which the inhibition is 6.8% and 1.82%.

On to `CCC(C)N1CCC2(CC1)N=c1c(c3c4c5c(C)c(O)c3c(O)c1=NC(=O)C(C)=CC=CC(C)C(O)C(C)C(O)C(C)C(OC(C)=O)C(C)C(OC)C=CO[C@@](C)(O5)C4=O)N2` (some centres undefined), for which the inhibition is 99.7% (active).

`COc1ccc(C(CCN(Cc2ccc(OC)c(OC)c2)C(=O)CCl)c2ccccc2)cc1` (centres undefined): the inhibition was 85.5% (active).

Regarding `Nc1nonc1-n1nnc(C(=O)NN=Cc2ccncc2)c1CN1CCCCC1`, the inhibition was 1.52%.

Turning to `Cc1ccc(O)c(C(=O)C=Cc2ccc3c(c2)OCCO3)c1`, the inhibition was -1.13%.

Consider `CN(C)c1ccc(C(=NO)C(F)(F)F)cc1`, for which the inhibition was 19.2%.

`Cc1nnc(SCC2=C(C(=O)O)N3C(=O)C(NC(=O)Cn4nc(C)c(Cl)c4C)C3SC2)s1` (centres undefined): the inhibition was 99.6% (active).

Consider `O=C1CS/C(=N/N=Cc2ccncc2)N1`, for which the inhibition is 2.12%.

Turning to `CC(NC(=O)c1nc[nH]c1C(=O)N(C)Cc1ccccc1)C(=O)OC(C)(C)C` (centres undefined), the inhibition was 2.94%.

With `COc1ccc(C(=O)/C=C/c2cccnc2)c(OC)c1`, the inhibition was 2.36%.

`CCOc1cc(C=NO)ccc1OCc1ccccc1F`: the inhibition was 7.66%.

For the molecule `Cc1[nH]n(-c2cccc(Cl)c2)c(=O)c1-c1ccc(Cl)cc1`, the inhibition is 106% (active).

As for `COc1cccc(C=NNC(=O)CNC(=O)C2COc3ccccc3O2)c1O` (centres undefined), the inhibition was 2.29%.

On to `O=S(=O)(NN=Cc1ccc(OC2CSC2)cc1)c1ccccc1`, for which the inhibition was 2.43%.

Take `O=C(NN=Cc1cc(Cl)cc([N+](=O)[O-])c1O)c1cccc(S(=O)(=O)N2CCOCC2)c1`: the inhibition was 5.65%.

In the case of `O=C1C(=O)N(CC2COc3ccccc3O2)c2ccccc21` (centres undefined), the inhibition was 5.32%.

As to `CCCCC1CC1C(NC(=O)c1ccco1)c1ccccc1C(F)(F)F` (centres undefined), the inhibition was 6.05%.

In the case of `COc1ccc(CCN2C(=O)CSC2=NNC(=O)c2cccs2)cc1OC`, the inhibition was 2.01%.

In the case of `CCOCC(=O)Nc1ncc(S(=O)(=O)c2ccc([N+](=O)[O-])cc2)s1`, the inhibition is 90.6% (active).

For `CN1CCN(N=Cc2nc(-c3ccccc3Cl)n3ccccc23)CC1`, the inhibition was 7.72%.

For `O=C(Nc1nnc(-c2ccccc2)o1)c1cc(-c2cccs2)nc2ccccc12`, the inhibition is 100% (active).

Take `Oc1ccc(Br)cc1C=Nn1c(COc2ccccc2)n[nH]c1=S`: the inhibition was 5.82%.

On to `CC1CN(C(C)CO)C(=O)c2cccc(NC(=O)Nc3ccc(C(F)(F)F)cc3)c2OC1CN(C)C` (centres undefined), for which the inhibition was 0.322%.

For `c1ccc(C(c2ccccc2)N2CCN(Cc3nnnn3C3CCCCC3)CC2)cc1`, the inhibition is -1.54%.

Take `COc1ccc(CN2CCC(=O)N(C(CO)CC(C)C)CC2)cc1` (centres undefined): the inhibition was 3.45%.

On to `COc1ccc(C(=O)NN=Cc2ccc(OC)c(CN3CCCc4ccccc43)c2)cc1`, for which the inhibition was 0.711%.

As to `COc1ccccc1C=NNC(=O)CO`, the inhibition is 5.18%.

On to `COc1ccc(S(=O)(=O)N2CCN(c3ncnc4c(-c5ccccc5)nsc34)CC2)cc1`, for which the inhibition is 4.04%.

On to `C1=CC2CCN(Cc3ccccc3)Cc3cccc(c32)C1` (centres undefined), for which the inhibition was 4.59%.

Take `CCOC(=O)C1(CCOc2ccccc2)CCN(Cc2cc(OC)cc(OC)c2)CC1`: the inhibition was 1.85%.

Consider `O=S(=O)([N-]c1nc2ccccc2nc1-[n+]1ccc(Cc2ccccc2)cc1)c1ccc(Br)s1`, for which the inhibition is 94.6% (active).

Turning to `O=C(O)CC1(CC(=O)Nc2cccc(C(F)(F)F)c2)CCCC1`, the inhibition was 3.93%.

For the molecule `O=C(NC(C(=O)NN=Cc1ccccn1)c1n[nH]c(=O)c2ccccc12)c1ccccc1` (centres undefined), the inhibition is 0.248%.

On to `CC(C)CCn1c(=O)c(C(=O)NN=Cc2cccc(F)c2)c(O)c2ccccc21`, for which the inhibition is 101% (active).

For the molecule `COC(=O)C1=C(c2ccc(C(C)=O)cc2)CC2CCC1N2C(=O)NCc1ccc(F)cc1` (centres undefined), the inhibition was 1.41%.

Regarding `O=C(Nc1ncc([N+](=O)[O-])s1)C1COc2ccccc2O1` (centres undefined), the inhibition was 92.1% (active).

On to `COc1cccc(C2=CC(=O)CC(c3ccc4c(c3)OCO4)C2)c1OC` (centres undefined), for which the inhibition was 4.85%.

On to `COc1ccc(CNC(=O)CCN2C(=O)c3ccccc3C2=O)cc1`, for which the inhibition is 0.137%.

Consider `Cc1nnc(SCC(=O)NC2CCCC2)s1`, for which the inhibition was -0.203%.

Regarding `Cc1ccccc1NC(=O)C(C)ON=Cc1cccc([N+](=O)[O-])c1` (centres undefined), the inhibition is 4.13%.

`CC1CN(C(=S)Nc2ccccc2F)CC(C)O1` (centres undefined): the inhibition is -2.44%.

For `COc1ccc(S(=O)(=O)Nc2ccc3c(c2)C(=O)N(C(C)CO)CC(C)C(CN(C)CC2CC2)O3)cc1` (centres undefined), the inhibition was 1.05%.

For the molecule `O=C(Cc1ccccc1)NNC1CC(=O)N(c2ccc(Br)cc2)C1=O` (centres undefined), the inhibition is 4.24%.

With `COC(=O)[C@]1(C)NC(c2ccc(-c3cccc(Cl)c3)c(OC)c2)C2C(=O)N(C)C(=O)C21` (some centres undefined), the inhibition was 4.06%.

As for `CC(N)=C(C#N)C(=O)CSc1ccccc1F`, the inhibition is 5.44%.

Regarding `CCCCNC(=O)CC1S/C(=N/N=Cc2ccc(OC)cc2)NC1=O` (centres undefined), the inhibition is 10.5%.

Turning to `CC(C)(C)C1C=C(C(=O)N2CCN(Cc3ccccc3)CC2)OC(OCc2ccc(CO)cc2)C1` (centres undefined), the inhibition is 8.07% and 4.07%.

Take `N#C/C(=C/c1ccc(Cl)cc1)NC(=O)c1ccccc1`: the inhibition was -6.37%.

Consider `CNC(=S)NN=C(C)c1ccc(C(C)(C)C)cc1`, for which the inhibition is 0.974%.

Regarding `COc1c(N2CCN(C(=S)Nc3ccccc3F)C(C)C2)c(F)cc2c(=O)c(C(=O)O)cn(C3CC3)c12` (centres undefined), the inhibition is 99.8% (active).

For `O=S(=O)(NCc1ccccn1)c1ccc(Br)s1`, the inhibition is 8.79%.

As to `O=C(Nc1ccc2ccccc2c1)Nc1ccc2snnc2c1`, the inhibition was 106% (active).

Regarding `COc1ccc(CN2CCC(=O)N(C(CO)c3ccccc3)CC2)cc1OC` (centres undefined), the inhibition was -2.15%.

Take `Cc1ccc(OCC(=O)NCCCNC(=O)c2ccco2)cc1C`: the inhibition was -1.59%.

As for `COC(=O)NN=C(C)c1ccc(Br)cc1`, the inhibition was 0.736%.

For the molecule `Cc1cccc(NC(=S)Nc2ccc(Cl)c(Cl)c2)c1`, the inhibition is 98.8% (active).

In the case of `O=C(NOCc1ccccc1)c1cccc([N+](=O)[O-])c1`, the inhibition is 4.41%.

Turning to `CC(=NNc1cc(C)nc(NCc2ccccc2)n1)c1ccc([N+](=O)[O-])cc1`, the inhibition was -7.45%.

In the case of `N=C1C(c2nc3ccccc3s2)=C(O)CN1NC(=O)c1ccc([N+](=O)[O-])cc1`, the inhibition is 31.5%.

Regarding `Cn1ccc(=Nc2ccc(NC(=O)c3ccc(N=c4ccn(C)c5ccc([N+](=O)[O-])cc45)cc3)cc2)cc1`, the inhibition was 95.4% (active).

With `CN(C)C=Nc1sc2c(c1C#N)CC(C)(C)NC2(C)C`, the inhibition was 2.77%.

For `CCc1ccc(NC(=O)c2ccc(Cn3cc([N+](=O)[O-])cn3)cc2)cc1`, the inhibition is 18.3%.

In the case of `Cc1nc2ccccc2c(=O)n1-c1ccc(Cl)cc1Cl`, the inhibition is 2.26%.

On to `CC1CN(C(C)CO)C(=O)c2cccc(NC(=O)c3ccc(-c4nccs4)cc3)c2OC1CN(C)C(=O)NC1CCCCC1` (centres undefined), for which the inhibition was 4.31%.

`COCCNC(=O)C1CCCN1S(=O)(=O)c1cccc2cccnc12` (centres undefined): the inhibition is 6.77%.

As for `CCOc1cccc(-c2c(C(=O)NN=Cc3ccc(C)o3)nnn2-c2nonc2N)c1`, the inhibition is 4.52%.

With `CCN(CC)c1ccc(C(=O)c2cnc(N=CN(C)C)s2)cc1`, the inhibition was 8.12%.

`CC(=O)c1cccc(NC(=O)C2COc3ccccc3O2)c1` (centres undefined): the inhibition is 4.71%.

As for `COc1cc(C=NNC(=O)c2cccc([N+](=O)[O-])c2)ccc1O`, the inhibition is -1.37%.

With `CCc1ccc(C=NNc2nn[nH]n2)cc1`, the inhibition was 0.812%.

In the case of `O=C(O)C(c1ccccc1)N1C(=O)/C(=C\c2ccc(-c3cccc(Cl)c3)o2)SC1=S` (centres undefined), the inhibition is 95.5% (active).

In the case of `Cn1c(SCC(=O)NN=Cc2ccc([N+](=O)[O-])s2)nnc1-c1ccccc1`, the inhibition was 94.9% (active).

On to `S=c1[nH]nc(-c2cccc(Cl)c2)n1N=Cc1ccc(-c2ccccc2Br)o1`, for which the inhibition was 10.7%.

For `N#CC(=NNc1ccc(Cl)cc1)C(=N)N1CCCCC1`, the inhibition is -2.55%.

For the molecule `Cc1cccc(NC(=O)c2ccc([N+](=O)[O-])o2)c1`, the inhibition is 35.2%.
